luminol inh ctr: counter-screen for Nox1 inhibitors: inhibitors of luminol chemiluminescence; HRP/luminol/H2O2 chemiluminescence counterscreen; inhibition, % at 6.7 µM; 16,000 tested, 0.4% active; AID 1823; further: reference of the scale not given here
PME-1 Maybridge: Maybridge compound blocking human PME-1 | Q9Y570 | recombinant PME-1, FP-Rh probe fluorescence polarization | inhibition, % at 9 µM | 16,000 tested, 0.5% active | AID 2291; in the data active means inhibition above about 30%
Target sequence (Q9Y570 whole entry, looked up): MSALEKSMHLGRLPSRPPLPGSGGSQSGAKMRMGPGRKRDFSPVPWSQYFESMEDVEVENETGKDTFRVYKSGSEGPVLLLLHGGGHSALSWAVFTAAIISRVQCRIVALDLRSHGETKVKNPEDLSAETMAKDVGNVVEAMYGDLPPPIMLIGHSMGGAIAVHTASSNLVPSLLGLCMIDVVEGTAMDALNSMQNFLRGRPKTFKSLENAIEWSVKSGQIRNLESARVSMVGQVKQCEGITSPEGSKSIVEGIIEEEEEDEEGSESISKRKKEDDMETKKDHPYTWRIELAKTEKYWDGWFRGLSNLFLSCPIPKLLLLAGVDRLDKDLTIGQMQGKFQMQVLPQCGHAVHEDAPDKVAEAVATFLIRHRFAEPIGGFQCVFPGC
rat GALR2 agon: GALR2 (rat) receptor agonism; 16,000 tested, 0.5% active; activation, % at 10 µM; O08726; AID 833; cell-based GALR2 agonist screen; in the data active means activation above about 15%
Nox1 inh: human Nox1 inhibition; 16,000 tested, 0.81% active; Q9Y5S8; HT29 cells, luminol chemiluminescence ROS; AID 1792; inhibition, % at 6.7 µM
S1P1 ag: activates the human S1P1 receptor; P21453; S1P1 agonist cell-based reporter assay; 16,000 tested, 1.5% active; activation, % at 4.5 µM; in the data active means activation above about 80%
NOTCH ag: NOTCH pathway agonism. 15,000 tested, 0.4% active. activation, % at 2.5 µM. NOTCH signaling luciferase reporter cells, luminescence. AID 434982; in the data active means activation above about 2.2%
Starred values were filed as active, the others as inactive; · = not tested or not shown. Only some compounds are listed: those with a hit (about 3.8% of all), similar ones and a draw of the others. Unless noted, no stated cut-off is given here; in the data, active means inhibition above about 75%; inactive means the rest.

SMILES	luminol inh ctr	PME-1 Maybridge	rat GALR2 agon	Nox1 inh	S1P1 ag	NOTCH ag
O=C(NNc1c([N+](=O)[O-])cc(C(F)(F)F)cc1[N+](=O)[O-])c1ccccc1-n1cccc1	-9	-8	-9	102*	109*	-1
COc1ccc(C2Sc3ccccc3N=C3c4ccccc4SCC32)cc1 (centres undefined)	-4	-1	-6	-60	-11	0
S=c1[nH]nc(Cc2n[nH]c(=S)n2-c2ccccc2)n1-c1ccccc1	95*	0	-7	-28	3	0
Cc1sc(-c2ccccc2)nc1CC(=O)NNC(=O)c1cccc(OC(F)(F)F)c1	4	-5	-5	-47	20	2.5*
COc1cccc(-c2c3c([nH]c(=O)c2C#N)CCc2cc(OC)ccc2-3)c1	0	3	53*	6	-7	-1
CCCOc1ccc(NC(C)=O)cc1	-4	5	-8	3	-9	5.0*
COC(=O)c1sc(SC)c(-c2ccn(S(=O)(=O)c3ccc(F)cc3F)n2)c1C	0	0	-8	-11	-2	0
CC1(C)CC(=O)c2c(SCCOC(=O)c3ccccc3Cl)sc(C#N)c2C1	-4	0	-5	26	97*	0
N#Cc1cnc(N2CCCC2)nc1N	1	2	-3	-68	-23	0
COc1ccccc1C1CCN(C(=O)CSc2nnc(N)s2)CC1	-6	5	-7	9	4	-2
CC(=O)Nc1cc(N=Cc2cc(Cl)cc(Cl)c2O)ccc1C	-1	0	5	-79	-8	0
O=c1[nH]c(-c2ccc(O)cc2)nc2ccccc12	-48	1	-2	-26	3	0
CCOC(=O)/C(C#N)=C/Nc1cccnc1Oc1ccc(C)c2c1CCC2	0	-2	27*	-13	-6	-1
CSc1nc(N)n(-c2ncccc2C(F)(F)F)n1	4	-3	-6	-32	-8	0
COC(=O)c1cc(NC(=S)NC(=O)c2ccccc2)ccc1N1CCOCC1	7	1	-5	-24	88*	0
Cc1nc(C)c(-c2nnc(-c3ccc(C(F)(F)F)cc3)o2)s1	-3	-1	-6	-28	88*	0
O=C(NNc1cccc(Cl)c1)c1cccnc1Oc1ccccc1	100*	0	-8	41	-19	0
CC1(C)O[C@H]2O[C@H](C(O)COC(=O)c3ccccc3)[C@H](OC(=O)c3ccccc3)[C@H]2O1 (some centres undefined)	-2	0	-4	-55	12	0
CSc1sc(C(=O)NNC(=O)Nc2ccc(Cl)cc2)c2c1C1(CCC2)SCCS1	-2	-82	-7	11	-13	0
Cc1noc(NC(=O)NC(=O)c2cc(F)c(N(C)C)c(F)c2)c1C	4	-3	36*	-74	19	-1
NC1=NNC(=O)/C1=C\c1cc([N+](=O)[O-])ccc1N1CCOCC1	-3	5	25*	-30	-3	0
CS(=O)(=O)/C(C#N)=C\c1ccc(Cl)s1	-5	6	-5	-9	-5	-1
COc1cc(/C=N\n2c(C)n[nH]c2=S)cc(OC)c1OC	101*	6	-2	53	14	0
CCOC(=O)C1CCN(C(=O)c2sc(-c3ccccc3)nc2C)CC1	-1	0	-6	-35	5	0
N/C(=N\OC(=O)c1c(F)cccc1F)c1cccc(-n2cccc2)c1	-5	-7	-6	-5	95*	0
SMILES	luminol inh ctr	PME-1 Maybridge	rat GALR2 agon	Nox1 inh	S1P1 ag	NOTCH ag
CC(=O)c1csc(Nc2ccc(Cl)cc2)n1	3	5	-4	-27	-17	2.2*
O=C(CCc1ccc(O)cc1)NNc1c([N+](=O)[O-])cc(C(F)(F)F)cc1[N+](=O)[O-]	-4	5	-5	28	15	0
O=C(O)/C(=N/Nc1ccccc1O)c1ccccc1	-3	0	-5	83*	-1	0
Cc1nc(-c2ccccc2)sc1C(=O)NNC(=O)c1cccc2ccccc12	6	-1	-6	-33	-3	0
CSC(=CC(=O)c1ccc(Cl)cc1)SC	-3	1	-4	4	7	0
CN(C)c1cc(NNS(=O)(=O)c2cccc(C(F)(F)F)c2)nc(N(C)C)c1C#N	80*	6	-4	66	6	-1
NNC(=O)CSc1nc2cccnc2s1	12	8	-6	76*	9	0
O=C(O)c1ccccc1SC(C[N+](=O)[O-])c1ccc2ccccc2c1 (centres undefined)	0	5	-10	-123	-21	-1
CSc1nnc(SCC(=O)N2CCC(C(F)(F)F)CC2)s1	3	-4	-7	-36	-13	2.7*
COC(=O)c1cnc(Sc2ccc(Cl)cc2)nc1C(F)(F)F	-4	3	0	13	15	-1
Cc1nc2ccccn2c1C(=O)NNS(=O)(=O)c1sc2ccc(Cl)cc2c1C	10	5	-6	13	100*	0
COc1ccc2c(c1)CCCN2Cc1c[nH]c2ccccc12	-12	17	-1	101*	22	0
Cc1cc(CNC(=O)c2cnc3ccccc3n2)c(C(F)(F)F)o1	-3	6	-8	0	0	0
CCCS(=O)(=O)/C(C#N)=N/Nc1cc(C(F)(F)F)cc(C(F)(F)F)c1	4	0	-8	17	117*	0
COC(=O)c1ccc(Oc2ccc(Cl)cc2Cl)o1	-7	11	-6	19	1	1
N#Cc1cnc(Sc2nc3ccccc3s2)nc1N	0	-4	-11	-31	-23	-1
CSc1sc(C(=O)NC(=O)Nc2ccc(Cl)cc2)c2c1-c1nocc1CC2	-8	8	-3	9	108*	1
CCC(=O)Nc1cccc2c(NC(=O)CC)cccc12	3	-3	-4	-54	82*	-1
CC(=O)c1cc2c(s1)SCC(=O)N2	2	2	-8	-26	2	0
Cc1nc(C(F)(F)F)ccc1C(=O)NCc1ccc(Cl)c(Cl)c1	-2	-1	-5	-7	6	0
Cc1cc(/C=N\NC(=O)CCc2ccc(O)cc2)c2c(C)ccc(C(C)C)cc1-2	-27	49*	-4	-11	-24	0
CCO/C(C)=N/OC(=O)Nc1ccc(OC(F)(F)F)cc1	-1	1	-4	-57	-13	-1
S=C(NNc1nccc(-c2cccnc2)n1)Nc1ccccc1	2	3	-7	86*	3	0
Cc1cc(/C(N)=N/OC(=O)c2ccno2)no1	4	12	-9	8	6	0
COc1ccc([N+](=O)[O-])c(S(=O)(=O)c2ccc(Cl)cc2)n1	6	3	-13	-96	104*	-1
Cc1cc(C)cc(NC(=O)Nc2ccc(N3CCCCC3)cc2)c1	-9	10	-1	85*	14	0
ONC(=Nc1cc(Cl)cc(Cl)c1)c1ccccc1	11	0	0	-6	-13	0
ON/C=N/c1nnc(C(F)(F)F)s1	-4	2	-2	80*	4	0
COc1ccc(C(=O)Nc2ccc(N3CCN(c4ncccc4C(F)(F)F)CC3)nc2)cc1	-6	7	-6	33	93*	-1

Bioassay records from PubChem BioAssay.
